{"source": "the supplement of paper PMC8728848", "test_in_all_cases": "glycan array binding signal (z-score within array); higher = stronger binding", "details_in_all_cases": "glycan notation: IUPAC condensed, linker removed", "key": {"[1]": {"molecular_target": "Gal(b1-4)GlcNAc(b1-3)Gal(b1-4)GlcNAc(b1-2)Man(a1-3)[Gal(b1-4)GlcNAc(b1-3)Gal(b1-4)GlcNAc(b1-2)Man(a1-6)]Man(b1-4)GlcNAc(b1-4)[Fuc(a1-6)]GlcNAc", "outline": "(§1)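 From the Consortium for Functional Glycomics database, 3228 arrays were curated, keeping only those whose protein sequence was available. Binding is given as a within-array Z-score averaged across arrays sharing a protein sequence and across linkers. Negative Z-scores can be read as non-binding.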"}, "[2]": {"molecular_target": "Gal(b1-4)GlcNAc(b1-3)Gal(b1-4)GlcNAc(b1-6)[Gal(b1-3)]GalNAc", "outline": "as §1"}, "GalNAc(b1-3)GlcNAc": {"molecular_target": "GalNAc(b1-3)GlcNAc", "outline": "as §1"}, "GalNAc3S(b1-4)GlcNAc3S": {"molecular_target": "GalNAc3S(b1-4)GlcNAc3S", "outline": "as §1"}, "[3]": {"molecular_target": "GlcNAc(b1-2)Gal(b1-3)GalNAc", "outline": "as §1"}, "[4]": {"molecular_target": "GlcNAc(b1-2)Man(a1-3)[GlcNAc(b1-2)Man(a1-6)]Man(b1-4)GlcNAc(b1-4)GlcNAc", "outline": "as §1"}, "[5]": {"molecular_target": "GlcNAc(b1-2)[GlcNAc(b1-4)]Man(a1-3)[GlcNAc(b1-2)Man(a1-6)]Man(b1-4)GlcNAc(b1-4)GlcNAc", "outline": "as §1"}, "[6]": {"molecular_target": "GlcNAc(b1-3)Gal(b1-4)GlcNAc", "outline": "as §1"}, "[7]": {"molecular_target": "GlcNAc(b1-3)Gal(b1-4)GlcNAc(b1-3)Gal(b1-4)GlcNAc(b1-2)Man(a1-3)[GlcNAc(b1-3)Gal(b1-4)GlcNAc(b1-3)Gal(b1-4)GlcNAc(b1-2)Man(a1-6)]Man(b1-4)GlcNAc(b1-4)GlcNAc", "outline": "as §1"}, "[8]": {"molecular_target": "GlcNAc(b1-3)Gal(b1-4)GlcNAc(b1-6)[GlcNAc(b1-3)Gal(b1-3)]GalNAc", "outline": "as §1"}, "Kdn(a2-3)Gal(b1-3)GalNAc": {"molecular_target": "Kdn(a2-3)Gal(b1-3)GalNAc", "outline": "as §1"}, "Kdn(a2-3)Gal(b1-3)GlcNAc": {"molecular_target": "Kdn(a2-3)Gal(b1-3)GlcNAc", "outline": "as §1"}, "[9]": {"molecular_target": "Man(a1-2)Man(a1-3)[Man(a1-6)]Man(a1-6)[Man(a1-2)Man(a1-3)]Man(b1-4)GlcNAc(b1-4)GlcNAc", "outline": "as §1"}, "[10]": {"molecular_target": "Man(a1-2)Man(a1-6)[Man(a1-3)]Man(a1-6)[Man(a1-2)Man(a1-2)Man(a1-3)]Man(b1-4)GlcNAc(b1-4)GlcNAc", "outline": "as §1"}, "[11]": {"molecular_target": "Man(a1-3)[Man(a1-6)]Man(a1-6)[Man(a1-2)Man(a1-3)]Man(b1-4)GlcNAc(b1-4)GlcNAc", "outline": "as §1"}, "[12]": {"molecular_target": "Man(a1-3)[Man(a1-6)]Man(a1-6)[Man(a1-3)]Man(b1-4)GlcNAc(b1-4)GlcNAc", "outline": "as §1"}, "[13]": {"molecular_target": "Man(a1-3)[Man(a1-6)]Man(b1-4)GlcNAc(b1-4)GlcNAc", "outline": "as §1"}, "[14]": {"molecular_target": "Man(a1-3)[Man(a1-6)]Man(b1-4)GlcNAc(b1-4)[Fuc(a1-6)]GlcNAc", "outline": "as §1"}, "[15]": {"molecular_target": "Neu5Ac(a2-3)Gal(b1-3)GlcNAc(b1-2)Man", "outline": "as §1"}, "[16]": {"molecular_target": "Neu5Ac(a2-3)Gal(b1-3)GlcNAc(b1-3)GalNAc", "outline": "as §1"}, "[17]": {"molecular_target": "Neu5Ac(a2-3)Gal(b1-3)GlcNAc(b1-4)Gal(b1-4)Glc", "outline": "as §1"}, "[18]": {"molecular_target": "Neu5Ac(a2-3)Gal(b1-4)GlcNAc(b1-3)Gal", "outline": "as §1"}, "[19]": {"molecular_target": "Neu5Ac(a2-3)Gal(b1-4)[Fuc(a1-3)]GlcNAc(b1-3)Gal", "outline": "as §1"}, "[20]": {"molecular_target": "Neu5Ac(a2-3)Gal(b1-4)[Fuc(a1-3)]GlcNAc(b1-3)GalNAc", "outline": "as §1"}, "[21]": {"molecular_target": "Neu5Ac(a2-3)[GalNAc(b1-4)]Gal(b1-4)GlcNAc", "outline": "as §1"}, "Neu5Ac(a2-6)Gal(b1-4)Glc": {"molecular_target": "Neu5Ac(a2-6)Gal(b1-4)Glc", "outline": "as §1"}, "[22]": {"molecular_target": "Neu5Ac(a2-6)Gal(b1-4)GlcNAc(b1-2)Man(a1-6)[Man(a1-3)]Man(b1-4)GlcNAc(b1-4)GlcNAc", "outline": "as §1"}, "[23]": {"molecular_target": "Neu5Ac(a2-8)Neu5Ac(a2-3)Gal(b1-3)GalNAc(b1-4)[Neu5Ac(a2-3)]Gal(b1-4)Glc", "outline": "as §1"}}, "note": "About 410 targets per protein were measured; listed, in parts, are those with the strongest signals and a random draw of the rest.", "data": [{"binder": "OrysaEULS2 (Oryza sativa) (protein) MVYCRANPNYAMTARNGAVVLAPANPKDEYQHWIKDMRWSTSIKDEEGYPAFALVNKATGQAIKHSLGQSHPVRLVPYNPEVMDESVLWTESRDVGNGFRCIRMVNNIYLNFDAFHGDKYHGGVRDGTDIVLWKWCEGDNQRWKIQPYYILEQKLISEEDLNSAVDHHHHHH", "values": [{"measurement": "glycan array binding signal (z-score)", "setting": "[1]", "result": 0.18}, {"measurement": "glycan array binding signal (z-score)", "setting": "[2]", "result": -0.172}, {"measurement": "glycan array binding signal (z-score)", "setting": "GalNAc(b1-3)GlcNAc", "result": -0.242}, {"measurement": "glycan array binding signal (z-score)", "setting": "GalNAc3S(b1-4)GlcNAc3S", "result": -0.189}, {"measurement": "glycan array binding signal (z-score)", "setting": "[3]", "result": -0.206}, {"measurement": "glycan array binding signal (z-score)", "setting": "[4]", "result": 3.13}, {"measurement": "glycan array binding signal (z-score)", "setting": "[5]", "result": -0.179}, {"measurement": "glycan array binding signal (z-score)", "setting": "[6]", "result": -0.186}, {"measurement": "glycan array binding signal (z-score)", "setting": "[7]", "result": 0.555}, {"measurement": "glycan array binding signal (z-score)", "setting": "[8]", "result": -0.224}, {"measurement": "glycan array binding signal (z-score)", "setting": "Kdn(a2-3)Gal(b1-3)GalNAc", "result": -0.167}, {"measurement": "glycan array binding signal (z-score)", "setting": "Kdn(a2-3)Gal(b1-3)GlcNAc", "result": -0.204}, {"measurement": "glycan array binding signal (z-score)", "setting": "[9]", "result": 1.35}, {"measurement": "glycan array binding signal (z-score)", "setting": "[10]", "result": 1.51}, {"measurement": "glycan array binding signal (z-score)", "setting": "[11]", "result": 4.8}, {"measurement": "glycan array binding signal (z-score)", "setting": "[12]", "result": 4.45}, {"measurement": "glycan array binding signal (z-score)", "setting": "[13]", "result": 12.5}, {"measurement": "glycan array binding signal (z-score)", "setting": "[14]", "result": 1.44}, {"measurement": "glycan array binding signal (z-score)", "setting": "[15]", "result": -0.31}, {"measurement": "glycan array binding signal (z-score)", "setting": "[16]", "result": -0.195}, {"measurement": "glycan array binding signal (z-score)", "setting": "[17]", "result": -0.24}, {"measurement": "glycan array binding signal (z-score)", "setting": "[18]", "result": -0.196}, {"measurement": "glycan array binding signal (z-score)", "setting": "[19]", "result": -0.179}, {"measurement": "glycan array binding signal (z-score)", "setting": "[20]", "result": -0.145}, {"measurement": "glycan array binding signal (z-score)", "setting": "[21]", "result": -0.207}, {"measurement": "glycan array binding signal (z-score)", "setting": "Neu5Ac(a2-6)Gal(b1-4)Glc", "result": -0.21}, {"measurement": "glycan array binding signal (z-score)", "setting": "[22]", "result": 3.61}, {"measurement": "glycan array binding signal (z-score)", "setting": "[23]", "result": -0.153}]}]}
